Assay results as given in PubChem BioAssay (NCATS).
Values joined by “and” are separate entries in the source; they are usually repeats but may differ in a detail not shown here. Equal values may be shown once. Inconclusive results are not listed. Active and inactive are the calls of the source. Unless noted, the call rests on the fitted dose curve; in most records, active means well fitted curve in the direction sought with a large enough effect; inconclusive means small, poorly fitted or top-dose-only effect, or another doubt; inactive means no such curve, though single readings can be large; an effect the other way counts as inactive or inconclusive.

Columns and labels:
[1] = molecular target: Estrogen receptor (Homo sapiens) (UniProt P03372); experiment: qHTS assay for small molecule antagonists of estrogen receptor alpha signaling (AID 588513; active means well fitted curve in the direction sought with a large enough effect in the signal ratio, with a control signal flat, not every such curve was filed as active; the % refers to the signal ratio; further: potency means the concentration at half of the fitted maximal effect)
Chain of Estrogen receptor (Homo sapiens) (P03372 whole entry, looked up): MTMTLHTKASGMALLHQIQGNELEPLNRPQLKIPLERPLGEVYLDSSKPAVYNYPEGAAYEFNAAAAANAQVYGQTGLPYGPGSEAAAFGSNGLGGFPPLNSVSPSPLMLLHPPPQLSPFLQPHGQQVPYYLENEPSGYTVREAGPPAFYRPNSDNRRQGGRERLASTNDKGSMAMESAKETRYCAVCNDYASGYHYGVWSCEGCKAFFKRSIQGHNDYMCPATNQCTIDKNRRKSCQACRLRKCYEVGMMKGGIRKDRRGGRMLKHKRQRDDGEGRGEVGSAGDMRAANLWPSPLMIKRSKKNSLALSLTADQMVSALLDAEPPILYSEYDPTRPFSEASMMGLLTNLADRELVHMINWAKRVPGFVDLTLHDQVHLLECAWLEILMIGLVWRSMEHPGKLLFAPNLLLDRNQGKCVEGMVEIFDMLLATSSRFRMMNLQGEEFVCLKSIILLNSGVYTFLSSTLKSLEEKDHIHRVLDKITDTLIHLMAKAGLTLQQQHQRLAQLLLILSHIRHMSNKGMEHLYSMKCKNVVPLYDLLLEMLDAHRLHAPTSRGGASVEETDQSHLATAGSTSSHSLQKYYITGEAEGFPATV
Procedure, shortened: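 Beta-lactamase reporter, antagonist mode, HEK 293 GripTite cells; 0.5nM E2 stimulus, 18 h, 37 C; CCF4 dye 2 h RT; fluorescence. IC50 and efficacy from Hill fits, normalized to E2 and DMSO.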

[2] = molecular target: Peroxisome proliferator-activated receptor gamma (Homo sapiens) (UniProt P37231); experiment: qHTS assay for small molecule agonists of peroxisome proliferator-activated receptor gamma signaling (AID 588536; active means well fitted curve in the direction sought with a large enough effect in the signal ratio, with a control signal flat, not every such curve was filed as active; the % refers to the signal ratio;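 further: 0% = DMSO basal wells and 100% = rosiglitazone at 2 µM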)
Chain of Peroxisome proliferator-activated receptor gamma (Homo sapiens) (P37231 whole entry, looked up): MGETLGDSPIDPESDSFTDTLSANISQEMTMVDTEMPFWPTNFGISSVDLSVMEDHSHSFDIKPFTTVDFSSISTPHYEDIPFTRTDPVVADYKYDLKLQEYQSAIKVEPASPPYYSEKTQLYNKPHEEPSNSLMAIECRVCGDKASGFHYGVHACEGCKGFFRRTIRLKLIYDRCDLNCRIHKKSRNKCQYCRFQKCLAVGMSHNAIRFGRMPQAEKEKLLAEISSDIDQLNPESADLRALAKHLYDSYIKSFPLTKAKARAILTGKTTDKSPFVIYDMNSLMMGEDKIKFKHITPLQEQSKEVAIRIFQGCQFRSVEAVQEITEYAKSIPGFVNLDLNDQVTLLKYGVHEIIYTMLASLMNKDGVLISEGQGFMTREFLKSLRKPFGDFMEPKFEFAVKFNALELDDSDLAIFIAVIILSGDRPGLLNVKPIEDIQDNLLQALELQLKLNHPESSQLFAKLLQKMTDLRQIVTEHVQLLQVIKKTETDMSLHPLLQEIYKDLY
Procedure, shortened: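 Using GeneBLAzer HEK293 cells, response was quantified by CCF4 fluorescence and normalized between basal DMSO (0%) and rosiglitazone 2 uM (100%); curves yielded half-maximal stimulation concentration and efficacy.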

[3] = molecular target: Peroxisome proliferator-activated receptor gamma (Homo sapiens) (UniProt P37231); experiment: qHTS assay for small molecule antagonists of peroxisome proliferator-activated receptor gamma signaling (AID 588537; active means well fitted inhibition curve with a large enough effect in the signal ratio, with a control signal flat, not every such curve was filed as active; the % refers to the signal ratio;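 further: reporter cells co-stimulated with 50 nM rosiglitazone agonist during compound treatment; % of control where 0% means no effect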)
Procedure, shortened: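 HEK293 cells, PPAR-gamma-UAS-bla, 3000/well. Pre-incubation 6-6.5 h, 37 C. Compound titration with rosiglitazone 50 nM final, 16 h. CCF4 dye, 2 h RT, dual-emission fluorescence.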

[4] = qHTS assay for small molecule agonists of retinoid X receptor alpha signaling (AID 588544; calls by dose curve;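 on activation: 0% = DMSO basal wells and 100% = reference agonist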); conditions: HEK293T RXRa-UAS-bla, beta-lactamase reporter, 18 h; 530 nm emission
[5] = molecular target: Retinoic acid receptor RXR-alpha (Homo sapiens) (UniProt P19793); experiment: as above
Chain of Retinoic acid receptor RXR-alpha (Homo sapiens) (P19793 whole entry, looked up): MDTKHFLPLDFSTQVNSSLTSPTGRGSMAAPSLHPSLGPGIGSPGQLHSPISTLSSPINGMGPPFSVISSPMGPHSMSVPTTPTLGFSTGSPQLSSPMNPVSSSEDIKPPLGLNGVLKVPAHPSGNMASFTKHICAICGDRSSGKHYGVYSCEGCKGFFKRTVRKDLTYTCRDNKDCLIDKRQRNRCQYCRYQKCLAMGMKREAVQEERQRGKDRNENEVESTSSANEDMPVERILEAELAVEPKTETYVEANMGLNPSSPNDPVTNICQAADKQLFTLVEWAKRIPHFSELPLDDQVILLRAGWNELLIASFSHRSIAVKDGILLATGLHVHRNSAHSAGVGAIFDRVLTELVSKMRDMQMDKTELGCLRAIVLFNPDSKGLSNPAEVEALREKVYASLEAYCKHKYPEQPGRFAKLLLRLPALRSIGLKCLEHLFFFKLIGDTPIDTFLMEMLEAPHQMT

[6] = molecular target: Thyroid hormone receptor beta (Homo sapiens) (UniProt P10828); experiment: qHTS assay for small molecule agonists of thyroid hormone receptor beta signaling (AID 588545; calls by dose curve;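 further: 0% = DMSO only and 100% = 10 nM T3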)
Chain of Thyroid hormone receptor beta (Homo sapiens) (P10828 whole entry, looked up): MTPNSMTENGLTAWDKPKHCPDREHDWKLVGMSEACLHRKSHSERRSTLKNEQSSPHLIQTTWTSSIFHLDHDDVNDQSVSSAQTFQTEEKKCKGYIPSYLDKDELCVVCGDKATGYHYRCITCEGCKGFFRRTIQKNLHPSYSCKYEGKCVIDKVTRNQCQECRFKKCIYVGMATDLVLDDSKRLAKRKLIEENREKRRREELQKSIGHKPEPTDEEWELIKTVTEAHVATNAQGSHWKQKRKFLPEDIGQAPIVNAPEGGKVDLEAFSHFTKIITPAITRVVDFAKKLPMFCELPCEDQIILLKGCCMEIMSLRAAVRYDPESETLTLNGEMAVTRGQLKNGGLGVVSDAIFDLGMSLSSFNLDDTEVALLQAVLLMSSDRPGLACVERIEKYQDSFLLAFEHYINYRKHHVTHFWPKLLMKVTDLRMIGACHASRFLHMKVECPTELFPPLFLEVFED
Procedure, shortened: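 Stimulation of a TR-driven beta-lactamase reporter was quantified in GripTite HEK 293 cells. Compound series ran for 18 hrs; curves were normalized to T3 and DMSO controls and fitted to yield EC50.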

[7] = qHTS assay for small molecule antagonists of retinoid X receptor alpha signaling (AID 588546; active means well fitted inhibition curve with a large enough effect in the signal ratio, with a control signal flat, not every such curve was filed as active; the % refers to the signal ratio; further: potency means the concentration at half of the fitted maximal effect;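 on max response: cells stimulated with 9-cis-retinoic acid as agonist; on the % scale 0 is the no-effect control and ±100 the full control effect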); conditions: HEK293T RXRa-UAS-bla, beta-lactamase ratio, antagonist mode; measured here: W530 green channel, cytotoxicity proxy
Procedure, shortened: (§1)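 Beta-lactamase reporter inhibition, read as CCF4 fluorescence ratio (ex 405, em 460/530 nm) after 2 h at RT. HEK293T UAS-bla cells, 2500/well, were stimulated with 9-cis-RA at 500 or 100 nM final alongside test compound for 18 h at 37 C.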

[8] = molecular target: Retinoic acid receptor RXR-alpha (Homo sapiens) (UniProt P19793); experiment: as above; conditions: HEK293T RXRa-UAS-bla, beta-lactamase ratio, antagonist mode
Procedure, shortened: as §1

[9] = qHTS assay for small molecule activators of the p53 signaling pathway (AID 651743; active means well fitted activation curve with a large enough effect in the signal ratio, not every such curve was filed as active; the % refers to the signal ratio; further: series mostly up to about 92 µM; % of control where 0% means no effect); conditions: HCT-116 p53RE-bla, beta-lactamase FRET ratio, 16 h; activation: stronger effect = higher value
Procedure, shortened: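 Here HCT-116 cells with an integrated p53-responsive beta-lactamase gene were incubated with compounds (16 hours, 37 C) after a 5-hour plating period; beta-lactamase activity was detected as fluorescence intensity via B/G FRET substrate.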

[10] = qHTS assay for environmental chemicals that activate the Aryl hydrocarbon Receptor (AhR) signaling pathway (AID 651777); conditions: 1A2-DRE human hepatoma cells, luciferase, 24 h; activation: stronger effect = higher value; further: % of control where 0% means no effect; nearly all actives have a fitted effect of over 15% in size
Procedure, shortened: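 Quantitative HTS in stably transfected human liver-derived cells whose luciferase gene sits downstream of the CYP1A2 promoter and dioxin response element. After 24 hr exposure at 37 C, One-Glo luminescence was measured.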

[11] = molecular target: Peroxisome proliferator-activated receptor alpha (Homo sapiens) (UniProt Q07869); experiment: qHTS assay for small molecule agonists of the peroxisome proliferator-activated receptor alpha (PPARalpha) signaling pathway (AID 651778); conditions: PathHunter PPARalpha complementation, chemiluminescence, 6 h; max response: stronger effect = higher value; further: % of control where 0% means no effect
Chain of Peroxisome proliferator-activated receptor alpha (Homo sapiens) (Q07869 whole entry, looked up): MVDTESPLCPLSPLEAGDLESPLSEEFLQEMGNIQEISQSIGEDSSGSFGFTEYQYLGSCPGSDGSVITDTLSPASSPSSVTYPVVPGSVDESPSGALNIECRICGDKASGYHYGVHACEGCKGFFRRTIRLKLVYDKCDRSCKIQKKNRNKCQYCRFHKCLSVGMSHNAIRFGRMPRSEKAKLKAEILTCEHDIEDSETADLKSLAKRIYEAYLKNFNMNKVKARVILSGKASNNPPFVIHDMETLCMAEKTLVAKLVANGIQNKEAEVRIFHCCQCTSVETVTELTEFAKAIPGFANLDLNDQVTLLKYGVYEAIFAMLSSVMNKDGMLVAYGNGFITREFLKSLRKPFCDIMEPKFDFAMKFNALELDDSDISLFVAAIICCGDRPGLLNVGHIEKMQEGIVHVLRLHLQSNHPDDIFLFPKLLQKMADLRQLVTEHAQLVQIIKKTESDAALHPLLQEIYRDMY
Procedure, shortened: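 Cells plated at 2,000/well and held overnight at 37 C, 5% CO2, then compound added by pin tool for 6 hr; after PathHunter detection reagent and 60 min at room temperature, chemiluminescence from enzyme complementation was read.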

[12] = qHTS assay for small molecule agonists of the antioxidant response element (ARE) signaling pathway measured by Nrf2-dependant transcriptional activity (AID 720636; active means well fitted curve in the direction sought with a large enough effect in the repeat runs; an effect the other way counts as inactive or inconclusive; further: % of control where 0% means no effect)
Procedure, shortened: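 Quantitative HTS format in HepG2 cells stably expressing an ARE-luciferase reporter; 16 hr compound treatment at 37 C, luciferase signal detected with ONE-Glo.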

[13] = qHTS assay for small molecule agonists of the antioxidant response element (ARE) signaling pathway measured by Nrf2-dependant transcriptional activity - cell viability counter screen (AID 720653; active means well fitted curve in the direction sought with a large enough effect in the repeat runs; an effect the other way counts as inactive or inconclusive; further: potency means the concentration at half of the fitted maximal effect; on max response: on the % scale 0 is the no-effect control and ±100 the full control effect); conditions: ARE-bla HepG2 viability, CellTiter-Glo ATP luminescence, 16 h; max response: stronger effect = lower value
Procedure, shortened: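 ARE-bla HepG2 cells (2,000/well) rested 5 hrs at 37C/5% CO2, then exposed to compounds in DMSO for 16 hrs. Viability was read in the same wells as intracellular ATP by luminescence, 30 min at room temperature after reagent addition.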

[14] = qHTS assay for cell viability of HEK293 cells (AID 743288); conditions: ATP luminescence (CellTiter-Glo), 18 h; max response: stronger effect = lower value; further: nearly all actives have a fitted effect of over 50% in size; further: potency means the concentration at half of the fitted maximal effect; on max response: on the % scale 0 is the no-effect control and ±100 the full control effect
Procedure, shortened: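 ATP luminescence (CellTiter-Glo) reports metabolically competent cell number after parental HEK293 cells, 2,000/well, were treated with DMSO-dissolved compounds for 18 h at 37 C; reagent incubation 30 min, room temperature.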

[15] = qHTS assay for cell viability of the p53RE-bla HCT-116 cell line (AID 743292); further: nearly all actives have a fitted effect of over 55% in size; further: potency means the concentration at half of the fitted maximal effect
Procedure, shortened: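 Viability of compound-treated p53RE-bla HCT-116 cells is taken from ATP-dependent luciferase luminescence. Treatment lasts 16 h at 37 C after a 5 h settling period; detection follows 30 min at room temperature.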

[16] = molecular target: Nuclear receptor subfamily 1 group I member 2 (Rattus norvegicus) (UniProt Q9R1A7); experiment: qHTS assay for small molecule activators of the rat pregnane X receptor (rPXR) signaling pathway (AID 651751; call rule not given here; further: 0% is about no effect); conditions: rPXR reporter cells, luciferase (One-Glo), 24 h
Chain of Nuclear receptor subfamily 1 group I member 2 (Rattus norvegicus) (Q9R1A7 whole entry, looked up): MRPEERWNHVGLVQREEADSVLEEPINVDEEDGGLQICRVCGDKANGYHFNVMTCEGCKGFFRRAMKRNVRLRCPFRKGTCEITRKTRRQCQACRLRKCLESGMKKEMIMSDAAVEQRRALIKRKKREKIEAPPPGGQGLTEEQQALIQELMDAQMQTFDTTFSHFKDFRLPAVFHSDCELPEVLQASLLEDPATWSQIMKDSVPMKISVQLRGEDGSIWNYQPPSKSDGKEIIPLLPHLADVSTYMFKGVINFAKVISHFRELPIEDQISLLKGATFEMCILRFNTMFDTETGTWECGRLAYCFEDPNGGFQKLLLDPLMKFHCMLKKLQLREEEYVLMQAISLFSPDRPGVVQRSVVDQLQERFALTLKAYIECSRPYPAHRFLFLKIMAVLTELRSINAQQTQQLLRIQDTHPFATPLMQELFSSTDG

[17] = molecular target: Peroxisome proliferator-activated receptor delta (Homo sapiens) (UniProt Q03181); experiment: qHTS assay for small molecule agonists of peroxisome proliferator-activated receptor delta signaling (AID 588534; calls by dose curve;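 further: 0% = DMSO basal wells and 100% = positive control agonist at 10 µM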)
Chain of Peroxisome proliferator-activated receptor delta (Homo sapiens) (Q03181 whole entry, looked up): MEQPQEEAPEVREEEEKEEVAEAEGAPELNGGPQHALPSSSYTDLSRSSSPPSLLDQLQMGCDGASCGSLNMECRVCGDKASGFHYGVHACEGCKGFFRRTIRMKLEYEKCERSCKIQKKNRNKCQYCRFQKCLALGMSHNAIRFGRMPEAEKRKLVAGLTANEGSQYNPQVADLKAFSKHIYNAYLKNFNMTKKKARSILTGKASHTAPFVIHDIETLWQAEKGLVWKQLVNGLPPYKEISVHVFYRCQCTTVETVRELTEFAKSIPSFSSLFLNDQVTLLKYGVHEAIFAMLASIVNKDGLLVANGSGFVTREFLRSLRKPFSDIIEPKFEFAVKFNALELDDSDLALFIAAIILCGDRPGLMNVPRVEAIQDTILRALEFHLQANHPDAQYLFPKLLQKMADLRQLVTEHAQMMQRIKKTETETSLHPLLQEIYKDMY
Procedure, shortened: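 Titration series tested in agonist mode on beta-lactamase reporter cells; 18 hrs at 37 C after a 5 hr pre-incubation. Readout: CCF4 fluorescence, 2 hrs RT. Hill equation gives EC50 and maximal response.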

[18] = molecular target: Vitamin D3 receptor (Homo sapiens) (UniProt P11473); experiment: qHTS assay for small molecule antagonists of vitamin D receptor signaling (AID 588541; calls by dose curve;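 further: receptor activated by calcitriol during compound treatment; series mostly up to about 77 µM; on the % scale 0 is the no-effect control and ±100 the full control effect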)
Chain of Vitamin D3 receptor (Homo sapiens) (P11473 whole entry, looked up): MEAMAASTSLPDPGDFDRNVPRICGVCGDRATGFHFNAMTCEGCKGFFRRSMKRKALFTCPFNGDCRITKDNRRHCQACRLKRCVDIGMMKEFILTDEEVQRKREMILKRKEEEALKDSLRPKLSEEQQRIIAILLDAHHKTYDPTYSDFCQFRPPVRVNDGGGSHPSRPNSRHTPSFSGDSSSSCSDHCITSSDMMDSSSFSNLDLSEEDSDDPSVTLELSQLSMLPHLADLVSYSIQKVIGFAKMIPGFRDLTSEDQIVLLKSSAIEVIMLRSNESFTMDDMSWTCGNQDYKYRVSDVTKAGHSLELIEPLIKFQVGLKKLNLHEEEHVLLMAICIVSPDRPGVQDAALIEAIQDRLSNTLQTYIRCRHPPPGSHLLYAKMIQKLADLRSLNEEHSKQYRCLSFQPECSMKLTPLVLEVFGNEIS
Procedure, shortened: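 VDR-UAS-bla HEK293T cells (2000/well, 2% charcoal-stripped FBS) were treated with titrated compounds plus 1-alpha,25-dihydroxyvitamin D3 (50 nM or 3 nM final) for 16 h at 37 C. CCF4 beta-lactamase fluorescence was read; Hill fits gave IC50.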

[19] = molecular target: Vitamin D3 receptor (Homo sapiens) (UniProt P11473); experiment: qHTS assay for small molecule agonists of vitamin D receptor signaling (AID 588543; calls by dose curve;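 further: 0% = DMSO basal and 100% = reference agonist control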)
Procedure, shortened: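 β-lactamase reporter, VDR-UAS-bla HEK293T, agonist mode. Cells plated 5 h at 37 °C, compound titration 16 h at 37 °C, CCF4 dye 2 h RT, ratio 460/530 nm. Hill fit → EC50, efficacy vs 50 nM 1α,25-(OH)2D3.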

[20] = qHTS assay for small molecule antagonists of peroxisome proliferator-activated receptor delta signaling (AID 588535); conditions: HEK293T PPARd-UAS-bla, beta-lactamase FRET ratio, 18 h; 460 nm channel;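 further: cells co-treated with a PPAR-delta agonist as stimulator during compound exposure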
Procedure, shortened: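 Compounds tested in titration on PPAR-delta-UAS-bla HEK293T cells grown in charcoal/dextran-stripped serum (2%); beta-lactamase activity read via CCF4 emission at 460 and 530 nm.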

Nc1nc(N)nc(Cl)n1
-6.94% and -9.26% and -7.48%: max response [7]
inactive: Potency [1] | Potency [2] | Potency [3] | Potency [5] | Potency [6] | max response [8] -8.75% and -3.8% and 6.06% | activation [9] 14% and -1.73% | activation [10] 0.466% and 6.68% and -2.27% | max response [11] 0.345% and 0.412% and -1.56% | Potency [12] | max response [13] -27.2% and -2.73% and -17.4% | max response [14] -6.86% and -11.8% and -2.3% | Potency [15] | max response [16] 0.0938% and 1.1% and -0.658%
-8.55% and -12.5% and -6.12%: max response [4]

CCC[CH2][Sn]([CH2]CCC)([O]C(C)=O)[O]C(C)=O
5.61%: max response [4]
2.17%: max response [7]
inactive: Potency [1] | outcome [17] | Potency [18] | outcome [19] | Potency [5] | Potency [6] | activation [9] 4.26% | activation [10] -0.036% | max response [11] -2.27% | max response [13] -3.33% | Potency [15] | max response [16] -0.354%
active: Potency [8] 22.4 µM

CCOc1ccc(C(C)(C)COCc2cccc(Oc3ccccc3)c2)cc1
inactive: Potency [1] | outcome [17] | Potency [2] | Potency [3] | Potency [18] | outcome [19] | Potency [6] | max response [8] -7.6% | activation [9] -0.0413% | activation [10] 1.55% | max response [11] -1.64% | Potency [12] | max response [13] -4.24% | max response [14] -6.28% | Potency [15]
-0.606%: max response [20]
-7.02%: max response [7]

CCC[CH2][Sn]([CH2]CCC)[CH2]CCC
active: Potency [1] 15.8 µM [inhibitor] | Potency [13] 15.8 µM | Potency [14] 28.2 µM | Potency [15] 28.2 µM
inactive: activation [10] -0.508% | max response [11] 1.41% | max response [16] -14%

CCCCC(CC)CO[N+](=O)[O-] (stereo not drawn)
-8.14%: max response [7]
-28%: max response [20]
inactive: Potency [1] | outcome [17] | Potency [2] | Potency [3] | Potency [18] | Potency [5] | Potency [6] | max response [8] 3.31% | activation [9] -4.18% | activation [10] 2.43% | max response [11] -0.348% | Potency [12] | max response [13] -12.3% | max response [14] 3.43% | Potency [15] | max response [16] 1.62%
-0.882%: max response [4]

CN(C)P(=O)(N(C)C)N(C)C
-16.8%: max response [4]
inactive: Potency [1] | outcome [17] | Potency [2] | Potency [3] | outcome [19] | Potency [5] | Potency [6] | max response [8] -0.0212% | activation [9] -2.55% | activation [10] 0.845% | max response [11] 0.0783% | Potency [12] | max response [13] -5.07% | max response [14] 0.472% | Potency [15] | max response [16] -0.946%
-0.709%: max response [20]
-10.5%: max response [7]
